In all, about 4,100 compounds went through this assay and about 1,600 (39%) were called active. Inconclusive results (about 25%) are left out. This is one part of the list. Unmarked numbers belong to inactive results. The call rests on the fitted dose curve; in most records, active means well fitted inhibition curve with a large enough effect; inconclusive means small, poorly fitted or top-dose-only effect; inactive means no such curve, though single readings can be large or run the other way.
On the % scale 0 is the no-effect control and ±100 the full control effect; potency means the concentration at half of the fitted maximal effect.

A short description of the assay: qHTS Validation assay for Inhibitors of Plasmodium falciparum Dd2 growth in vitro. Further: nearly all actives have a fitted effect of over 70% in size. The following applies: P. falciparum Dd2 in RBCs, SYBR Green growth, 72 h; series mostly up to 28.7 µM; activity change, negative = inhibition: at the top concentration. An excerpt: Malaria, a parasitic disease spread to humans through the bite of a Plasmodium infected Anopheles mosquito, continues to be a global health burden affecting millions of people, with an estimated 228 million cases and 405,000 deaths in 2018. Concerns about safety and limitations of current antimalarial treatments strongly emphasize the need to develop new therapeutic options. The scarce number of chemotypes and validated drug targets with efficacy against the liver stage, have hindered development of new antimalarials. To address this, a chemoprophylactic drug discovery effort was conducted through a combined phenotypic high-throughput asexual blood stage and liver stage screen, providing a robust foundation to identify liver-stage active lead chemotypes. Compounds were initially screened against Plasmodium falciparum Dd2 strain parasites using a in vitro SYBRGreen-1 based 72 hr proliferation assay to identify novel chemotypes to advance to liver stage assays. NIH/NCATS Early Translation Branch Assay Submitter (PI): Anton Simeonov Ph.D.
[…] Assay Protocol: PROTOCOL TABLE (as described by Inglese et al., 2007) SEQUENCE No. (e.g., 1, 2, 3, etc.); PARAMETER (e.g., Cells, Incubation, Reagent, etc.); VALUE; DESCRIPTION SEQUENCE, Parameter, Description 1; Reagent; 3 uL complete malaria growth medium, 1536 TC treated Black clear bottom plate 2; Controls; 23 nL positive control artesunate (300 nM final) to column 1; Neutral control DMSO to columns 2-4 3; Compound; 23 nL of compounds in dose response concentration (29 uM to 0.5 nM final) 4; Reagent; 5 uL malaria infected red blood cells (2.5% hematocrit final, 0.3% parasitemia 5; Time; 72 hours at 37C (5% O2, 5% CO2, 90% N2; 95% Rh) 6; Reagent; 2 uL lysis buffer/SYBRGreen-1, 25 sec shake immediately following dispense 7; Time; ~16 hours at 37C (5% O2, 5% CO2, 90% N2; 95% Rh) 8; Detector; EnVision (PerkinElmer) bottom read at 485/14nm excitation and 535/25 nm emission NOTES (numbers refer to sequence above): 1; Complete Malaria Growth Media: 1X RPMI-1640 w/L-glutamine, 5.5g/L Albumax II, 367 uM Hypoxanthine, 25 mM HEPES, 0.25% Sodium Bicarbonate, 35 uM Gentamicin sulfate 2; Controls were added using the Kalypsis Pintool (Wako USA) equipped with 1536 pinhead 3; Compounds were added in a 7-point, titration with a high final concentration of 29 uM by Pintool from seven inter-plate titrations of library plates and two DMSO control plates at the beginning and end (see Yasgar et al., 2008). 4; Red blood cells infected with Plasmodium falciparum Dd2 parasites were used. 6; Lysis buffer: 20 mM Tris-HCl, 10 mM EDTA, 0.16% Saponin, 1.6% Triton-X, 10X SYBR Green. REFERENCE: Inglese J, Shamu CE, Guy RK. 2007. Reporting data from high-throughput screening of small-molecule libraries. Nat Chem Biol. doi:10.1038/nchembio0807-438 Yasgar A, Shinn P, Jadhav A, Auld D, Michael S, Zheng W, Austin CP, Inglese J, Simeonov A. 2008. Compound Management for Quantitative High-Throughput Screening. J Lab Autom 13:79-89. doi:10.1016/j.jala.2007.12.004
Background: qHTS replaces the single test concentration by a dilution series.
Turning to `COc1ccc(N2CCN(c3cc(C4CC(N)C4)nc(N)n3)CC2(C)C)cc1` (stereo unspecified), the Potency is 2.99 µM (active).

With `COc1ccc(-c2noc([C@@H]3CCCN3C(=O)Cc3ccccc3Cl)n2)cc1`, the “activity change, negative = inhibition” value is -6.35%.

Regarding `CCn1cc(S(=O)(=O)N2CCCOCCNC(=O)[C@@H]3CCC[C@@H]32)cn1`, the “activity change, negative = inhibition” value is 1.04%.

Consider `Cc1ccccc1NC(=O)Nc1ccc2nc(N3CCN(C)CC3)cc(C)c2c1`, for which the Potency was 1.5 µM (active).

On to `Cc1cccc(OCC(=O)NC2CCN(C(=O)c3cc4c(=O)[nH]c(C)cn4n3)CC2)c1`, for which the “activity change, negative = inhibition” value was -0.762%.

On to `NCC(=O)N1CCC(n2nccc2NC(=O)c2ccc3c(c2)OCO3)CC1`, for which the “activity change, negative = inhibition” value is 37.3%.

With `COCCNc1ncccc1-c1noc([C@@H]2CCCN2Cc2ccccn2)n1`, the Potency is 7.69 µM (active).

As for `O=C(OCc1ccccc1)N1CCC2(CC1)C(=NC1CCCCC1)NC(=O)N2c1cccnc1`, the “activity change, negative = inhibition” value was 2.65%.

For `CN(C)C(=O)c1cccnc1OC1CCN(CCc2ccccc2)CC1`, the “activity change, negative = inhibition” value was -4.1%.

With `O=C1Cc2c(-c3ccc(Oc4ccccc4)cc3)n[nH]c2CN1Cc1ccccc1F`, the “activity change, negative = inhibition” value is -12.3% [at 43.1 µM].

Consider `O=C(c1ccncc1)N1CCC(Cc2nc(-c3ccccc3)n[nH]2)CC1`, for which the “activity change, negative = inhibition” value is -3.39%.

In the case of `CCc1nn2cc(C(=O)c3cc(C)ccc3O)cnc2c1-c1ccc(F)cc1`, the Potency was 9.44 µM (active).

`Cc1ccc(NC(=O)Cn2c(=O)n(-c3ccc(C)cc3)c(=O)c3ccc(C(=O)NCc4ccccc4Cl)cc32)cc1`: the Potency is 5.31 µM (active).

For the compound `Nc1cc[n+](CC(=O)c2ccc3c(c2)OCCO3)cc1`, the Potency was 13.3 µM (active).

`OC1CCN(c2cc(N3CCOC(c4ccc(F)cc4)C3)ncn2)CC1` (stereo unspecified): the “activity change, negative = inhibition” value was 23.8%.

For the compound `CNCC(=O)N1CCC2(CC1)CN(Cc1ccccc1)CC2CO` (stereo unspecified), the “activity change, negative = inhibition” value was 8.38%.

In the case of `CN(c1ccccc1)c1cc(=O)c2ccnc(-c3ccncc3)c2o1`, the “activity change, negative = inhibition” value was 7.74% [at 43.1 µM].

On to `CC(C)c1ccc(-c2noc(SCC(=O)N3CCN(c4ccc(F)cc4)CC3)n2)cc1`, for which the Potency is 0.668 µM (active).

Turning to `COc1cccc(-c2cc(C(=O)Nc3cc(Cl)ccc3O)on2)c1`, the Potency is 4.73 µM (active).

In the case of `COC(=O)[C@H](Cc1ccc(OC)cc1)NC(=O)[C@H]1CN(C(=O)c2ccc(N(C)C)cc2)CCN1C(=O)C1CCCCC1`, the Potency is 0.668 µM (active).

`COc1ccc(C2=C(Nc3ccc(C)cc3)c3ccccc3C2=O)cc1`: the Potency is 4.73 µM (active).

Turning to `COc1ccc2ncc3c(-c4ccc(C)c(C)c4)nn(CC(=O)NC4CCCCC4)c3c2c1`, the “activity change, negative = inhibition” value is 31%.

Regarding `COc1cncc(Nc2cnc3ccc(-c4ccc(OC)c(OC)c4)nn23)c1`, the Potency was 1.22 µM (active).

Turning to `COc1ccc(CNC(=O)N[C@@H]2CN(c3ccncn3)C[C@H]2CN(C)C)cc1`, the “activity change, negative = inhibition” value was 20.7%.

With `COc1ccc(CCNC(=O)Cn2c(-c3cccs3)cc3cc(F)ccc32)cc1OC`, the Potency was 4.73 µM (active).

Take `Cn1nc(C(F)(F)F)c(Cl)c1C(=O)N[C@@H]1CCNC[C@H]1O`: the “activity change, negative = inhibition” value is 48%.

Turning to `COc1ccc(-c2cc3c(=O)n(CCNC(=O)c4ccc(OC)cc4OC)ccn3n2)cc1`, the “activity change, negative = inhibition” value is -17.1%.

Consider `CCOc1ccc(S(=O)(=O)Nc2ccc3oc4c(c3c2)CC(C)CC4)cc1` (stereo unspecified), for which the “activity change, negative = inhibition” value is 27.2%.

On to `Cc1ccc(S(=O)(=O)NCc2nc3nc(C)cc(C)n3n2)c(C)c1`, for which the “activity change, negative = inhibition” value is 12.5%.

As to `O=C(c1ccc2c(c1)OCO2)N1CCC2(CC1)COc1ccccc1CN2`, the Potency was 5.31 µM (active).

For `CN(C)c1nc2c(c(=O)[nH]1)CCN(Cc1ccc(Br)cc1)CC2`, the Potency is 13.3 µM (active).

For `O=C(Nc1ccc2c(N3CCOCC3)ncnc2c1)c1cccc(Cl)c1`, the Potency is 4.73 µM (active).

On to `CCc1cccc(NC(=O)N2CCCC(c3noc(COc4ccccc4F)n3)C2)c1` (stereo unspecified), for which the “activity change, negative = inhibition” value was 6.71%.

On to `COc1ccc(-n2nc(C3CCCN(C(=O)Nc4ccccc4)C3)[nH]c2=O)cc1` (stereo unspecified), for which the “activity change, negative = inhibition” value was 0%.

For `CCCCCC(O)(c1ccc(OC)cc1)C(CN1CCOCC1)c1ccccc1` (stereo unspecified), the Potency was 2.11 µM (active).

As for `N=c1c2c3c(sc2ncn1Nc1ccccc1)CCC3`, the Potency is 3.35 µM (active).

For the compound `O=C(CCCCn1c(=O)c2ccccc2n(CC(=O)Nc2ccccc2)c1=O)NCc1ccccc1Cl`, the “activity change, negative = inhibition” value is 33.3%.

Turning to `O=C(Nc1ccccc1)c1cnc(N2CCCCC2)c2ccccc12`, the “activity change, negative = inhibition” value is 6.64%.

For the compound `Cc1ccc2c(n1)N(C)[C@H](CO)CCN(Cc1ccc(C(F)(F)F)cc1)C2`, the Potency was 15.3 µM (active).

`CN1c2cc(C(=O)NCc3nc4ccccc4n3C)ccc2C(=O)N2CCCCCC21` (stereo unspecified): the “activity change, negative = inhibition” value was -15.9%.

As to `CN(C)c1cccc(-c2nccc3c(=O)cc(-c4cn[nH]c4)oc23)c1`, the “activity change, negative = inhibition” value was -2.52% [at 43.1 µM].

For `COc1cccc(CN2CCC3(C2)NC(=O)c2ccccc2CO3)c1` (stereo unspecified), the “activity change, negative = inhibition” value was 1.2% [at 43.1 µM].

In the case of `CCN(Cc1ccccc1)Cc1c(O)ccc2oc(C)c(C(=O)Nc3ccccc3C)c12`, the Potency was 4.73 µM (active).

With `CC1(CCCCc2ccccc2)COc2ccc(C(=O)NC3CCC(O)CC3)cc2N1` (stereo unspecified), the “activity change, negative = inhibition” value was 41.1% [at 43.1 µM].

In the case of `Cc1ccccc1C(=O)N1CCC2(CC1)NC(=O)N(c1ccc(F)cc1)N2`, the “activity change, negative = inhibition” value was -26.7%.

On to `Cc1onc(-c2ccc(Cl)cc2)c1-c1ccnn1S(=O)(=O)c1ccc(Cl)cc1`, for which the Potency was 1.88 µM (active).
